We go through 71 compounds from PubChem BioAssay AID449764 (Southern Research Specialized Biocontainment Screening …, 2010).

Out of some 2,300 compounds screened, about 1,700 (74%) were called active. The rule behind the calls is not given here. The set was probably picked from earlier hits. The list shows a part of the results. Potency and affinity values are given separately.

As usually defined, the inhibition is the relative decrease from the control value, in per cent.

The assay can be described thus: Mycobacterium tuberculosis H37Rv growth inhibition, no glycerol, confirmatory dose response (AID 449764).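 Note: growth read after 7 days of incubation.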 The note with it: series mostly up to 100 µM; inhibition: at the top concentration.
For the compound `O=C(CSCC(=O)Nc1ccc2ccccc2c1)NCc1ccccc1`, the “inhibition” value is -0.93% (inactive).

`Cn1ccnc1-c1nnn(-c2ccc(Cl)c(Cl)c2)n1`: the “inhibition” value is -4.2% (inactive).

On to `CCOc1ccc(-n2c(-c3ccc(Br)cc3)c[n+]3c2CCCCC3)cc1`, for which the “inhibition” value is 28.2% (inactive).

In the case of `c1ccc(Cn2nnc3c(N4CCc5ccccc5C4)ncnc32)cc1`, the “inhibition” value is 10.7% (inactive).

For `Cn1c(=O)c(C(=O)COC(=O)c2cc(C(F)(F)F)nc3c(C(F)(F)F)cccc23)c(N)n(CC2CC2)c1=O`, the “inhibition” value was -1.78% (inactive).

As to `Cc1cc(NC(=O)c2noc3c2CCCC3)nn1Cc1ccc(Cl)cc1`, the “inhibition” value is -5.15% (inactive).

Take `Cc1ccc(NC(=O)/C(Cl)=C\c2ccccc2)cc1`: the “inhibition” value is -8.13% (inactive).

Consider `Nc1ccc2c(c1)Cc1ccccc1-2`, for which the “inhibition” value is -1.21% (inactive).

Consider `C/C=C(\C)C(=O)Nc1cccc(C2=NOC3(C2)C[C@H](C(N)=O)N(C(=O)c2cc([N+](=O)[O-])cc([N+](=O)[O-])c2)C3)c1` (stereo partly specified), for which the “inhibition” value is 20.7% (inactive).

With `CCc1cc(C(=O)Nc2ccc(C)cc2Br)cs1`, the “inhibition” value is 8.99% (inactive).

As to `CC(=O)CCSc1ncnc2sc(-c3ccccc3)cc12`, the “inhibition” value was -1.41% (inactive).

Consider `O=C(CCSc1ccc(Cl)cc1)NC12CC3CC(CC(C3)C1)C2`, for which the “inhibition” value is -2.68% (inactive).

For the compound `Nc1cc(=O)[nH]c(SCc2csc(-c3ccccc3)n2)n1`, the “inhibition” value was -1.35% (inactive).

Take `CSc1ccccc1C(=O)NC1CCSc2ccccc21` (stereo unspecified): the “inhibition” value is 20.9% (inactive).

For `Cc1cccc(COc2ccccc2/C=N/Nc2ccc([N+](=O)[O-])cc2)c1`, the “inhibition” value was 5.72% (inactive).

For `CCCn1c(O)c(N=NC(=O)c2ccco2)c2ccccc21`, the “inhibition” value is 4.39% (inactive).

As for `Cc1c(Cl)c([N+](=O)[O-])nn1Cc1ccc(C(=O)N/N=C\c2cccc(Br)c2)o1`, the “inhibition” value is 27.6% (inactive).

On to `CCn1nc(C)c(C(=O)Nc2cc(Oc3cc(C)cc(C)c3)cc([N+](=O)[O-])c2)c1C`, for which the “inhibition” value was -9.17% (inactive).

`CN1C(=O)CC(c2ccccc2)C1=O` (stereo unspecified): the “inhibition” value is -0.42% (inactive).

For the compound `COc1ccc(OC)c(C(=O)NC(CC(N)=O)c2ccc(NCc3ccc(F)c(F)c3)c([N+](=O)[O-])c2)c1` (stereo unspecified), the “inhibition” value was -5.11% (inactive).

Consider `Nc1ccc2oc(-c3cccs3)nc2c1`, for which the “inhibition” value was -1.81% (inactive).

As for `Fc1cccc2sc(Nc3nc4cc5c(cc4s3)OCO5)nc12`, the “inhibition” value is 5.75% (inactive).

For the compound `CC1=CC(=O)NP(=O)(Oc2ccc3ccccc3c2)N1` (stereo unspecified), the “inhibition” value was -1.64% (inactive).

As to `O=C(OCCN1C(=O)c2ccccc2C1=O)c1cc2ccccc2o1`, the “inhibition” value was -0.54% (inactive).

Take `C=CCc1cccc(CNc2cnc3ccccc3c2)c1O`: the “inhibition” value is 2.59% (inactive).

Turning to `CNc1cccccc1=S`, the “inhibition” value is -4.44% (inactive).

As for `COc1cc2cnc(-c3ccccc3)c(-c3ccc(C(F)(F)F)cc3)c2cc1OC`, the “inhibition” value is -0.08% (inactive).

Turning to `CCCCc1cc(=O)oc2cc(O)ccc12`, the “inhibition” value was 11.3% (inactive).

Consider `Cc1n[nH]c(=S)n1/N=C/c1cccc(OCc2ccccc2)c1`, for which the “inhibition” value was 7.56% (inactive).

For the compound `COC(=O)c1cccc(C#CC(NP(=O)(c2ccccc2)c2ccccc2)c2ccccc2)c1` (stereo unspecified), the “inhibition” value is 0.43% (inactive).

With `COc1ccc(NC(=O)CN(C)C(=O)c2n[nH]c3ccccc23)cc1`, the “inhibition” value was -4.02% (inactive).

Consider `CCOC(=O)c1cc(-c2cccc([N+](=O)[O-])c2)on1`, for which the “inhibition” value was -2.44% (inactive).

Turning to `O=C(C1CCC1)N1CCN(S(=O)(=O)c2ccc(Br)cc2Cl)CC1`, the “inhibition” value is 5.08% (inactive).

In the case of `CCCNC(=O)NC(=O)COc1ccc2oc3ccccc3c2c1`, the “inhibition” value was 6.46% (inactive).

For the compound `COc1ccc(N=Cc2ccc(CNS(=O)(=O)c3ccc(Cl)cc3)o2)cc1`, the “inhibition” value is -4.59% (inactive).

For the compound `CCOC(=O)c1ccc(NC(=S)Nc2ccc3[nH]c(=O)[nH]c3c2)cc1`, the “inhibition” value is 29.6% (inactive).

On to `CCCN(C(=O)CCOc1ccc(C(C)(C)C)cc1)c1c(N)n(Cc2ccccc2)c(=O)[nH]c1=O`, for which the “inhibition” value is -6.04% (inactive).

`O=C(N/N=C/c1cn(-c2ccccc2)nc1-c1cccs1)c1ccc(Cl)cc1`: the “inhibition” value was 7.81% (inactive).

Regarding `c1ccc(CCNc2ncnc3c2cnn3-c2ccccc2)cc1`, the “inhibition” value was -1.21% (inactive).

For the compound `Nc1nc(-c2cccc(F)c2)cs1`, the “inhibition” value was -0.58% (inactive).

Consider `c1ccc(NNC2=NCCCCC2)cc1`, for which the “inhibition” value is -2.54% (inactive).

On to `Cc1ccc(CN2CCN(Cc3ccc(-n4cccn4)cc3C)CC2CCO)cc1` (stereo unspecified), for which the “inhibition” value is -3.02% (inactive).

Take `C/C(=N\N(Cc1ccccc1)c1ccccc1)c1ccncc1`: the “inhibition” value was 4.7% (inactive).

For `O=C(NCc1ccc2c(c1)OCO2)c1c(O)nc2sccn2c1=O`, the “inhibition” value is 1.96% (inactive).

On to `O=C(CCN1C(=O)/C(=C/c2ccccc2Cl)SC1=S)N1CCCC1`, for which the “inhibition” value is 0.83% (inactive).

Regarding `CCOC(=O)C1CCN(C(=O)c2ccc3c(c2)NC(=O)/C(=C/c2ccccc2)S3)CC1`, the “inhibition” value was -14.7% (inactive).

As for `Clc1ccc(-c2ccc(C=Nc3ccc(N4CCOCC4)cc3)o2)c(Cl)c1`, the “inhibition” value is -3.46% (inactive).

Consider `O=C(c1ccccc1)c1c[nH]c(C(=O)NNc2ccccc2)c1`, for which the “inhibition” value was -7.38% (inactive).

Consider `O=C(C[n+]1ccccc1)NNc1ccccc1`, for which the “inhibition” value is -6.73% (inactive).

With `O=C(CSc1nc(Nc2ccccc2)nc(N2CCOCC2)n1)Nc1cc(Cl)ccc1O`, the “inhibition” value is 2.45% (inactive).

Take `CCOC(=O)c1cn[nH]c1N`: the “inhibition” value was -1.01% (inactive).

Turning to `O=C(NNc1ccc([N+](=O)[O-])cc1)c1ccco1`, the “inhibition” value was -3.37% (inactive).

Regarding `CC(C)Oc1ccc(NC(=O)Oc2ccccc2)cc1`, the “inhibition” value was -21.4% (inactive).

On to `COC(=O)C(NC(=O)c1ccc(OC)cc1)(Nc1ncc(S(=O)(=O)c2ccc([N+](=O)[O-])cc2)s1)C(F)(F)F` (stereo unspecified), for which the “inhibition” value is -3.98% (inactive).

`N#C/C(=C1\CCCN1)c1nc(-c2ccccc2)cs1`: the “inhibition” value was 0.87% (inactive).

Regarding `COC(=O)c1ccc(N/N=C/c2cc([N+](=O)[O-])cc(OC)c2O)cc1`, the “inhibition” value is 3.48% (inactive).

Turning to `O=C(c1ccco1)N1CCN(C(=O)C2CC(c3ccc(Cl)c(Cl)c3)=NO2)CC1` (stereo unspecified), the “inhibition” value was 12.1% (inactive).

Regarding `CCCSC1=C(C#N)C(c2ccc(Cl)cc2Cl)CC(=O)N1` (stereo unspecified), the “inhibition” value is -8.3% (inactive).

In the case of `COc1ccc(S(=O)(=O)N(C)CC(=O)NCCCn2ccnc2)cc1Cl`, the “inhibition” value is -6.65% (inactive).

On to `CC1CCC/C(=N\NC(=S)Nc2ccccc2)C1` (stereo unspecified), for which the “inhibition” value is 0.12% (inactive).

On to `Cc1nn(-c2ccccc2)c(Cl)c1/C=N/NC(=O)c1ccc(CNc2ccccc2)o1`, for which the “inhibition” value was -3.39% (inactive).

With `Cc1cc(/C=C(/C#N)c2cccc(F)c2)c(C)n1-c1cccnc1`, the “inhibition” value was 1.53% (inactive).

Take `COc1ccc2[nH]c(=O)c(CNc3cccc(C)c3)cc2c1`: the “inhibition” value is 2.12% (inactive).

For the compound `CCOC(=O)c1ccc(NC(=O)CSc2ccc(-c3cccnc3)nn2)cc1`, the “inhibition” value was -3% (inactive).

With `CC1(C)CN(c2ccccc2)N(C(=O)c2ccc(C#N)cc2)C1=O`, the “inhibition” value was 2.97% (inactive).

Take `C(=N\N1CCN(C2c3ccccc3-c3ccccc32)CC1)/c1ccccn1`: the “inhibition” value is -1.89% (inactive).

With `CC(=O)c1ccc2c(c1)C1C(Cl)C(Sc3ccccc3[N+](=O)[O-])CC1C(c1ccccc1)N2` (stereo unspecified), the “inhibition” value is 3.73% (inactive).

Turning to `Cc1cn(-c2ccc(Br)cc2)[nH]c1=O`, the “inhibition” value was -5.24% (inactive).

In the case of `Nc1cnccc1C(=O)O`, the “inhibition” value was -4.85% (inactive).

Take `CC(NC(=O)c1ccccc1Br)C1CC2CCC1C2` (stereo unspecified): the “inhibition” value was -1.35% (inactive).

With `O=C(NC1CCCCC1)C1CC(=O)N(c2cccc([N+](=O)[O-])c2)C1` (stereo unspecified), the “inhibition” value was -25.3% (inactive).
